Where “and” joins values, the source holds several entries; their conditions need not be identical. Identical values can stand only once. Results filed as inconclusive are left out. A call without a number means that no potency is given here. Calls of active or inactive are those of the source. Calls follow the shape of the dose curve; as a rule, active = well fitted cell-killing curve with a large enough effect; inconclusive = small, poorly fitted or top-dose-only effect; inactive = no such curve, though single readings can be large or run the other way.
Potency is read from the fitted curve at half-maximal effect.

A short description of the assay: qHTS of pediatric cancer cell lines to identify multiple opportunities for drug repurposing: Primary screen for NB1643 cells (AID 1347099). Also: nearly all actives have a fitted effect of over 50% in size. As to conditions: NB1643 neuroblastoma viability, CellTiter-Glo luminescence, 48 h; series mostly up to 46 µM. From the text: Drug repurposing or repositioning has been offered as a strategy for drug development in oncology programs. This approach has special potential for childhood cancers and other rare or orphan diseases, where the expected return on new drug development has been a disincentive to pharmaceuticals. […] In this project we exploit the poly-pharmacology of drugs to discover new indications via phenotypic screening of a panel of 19 well-characterized cell lines derived from solid tumors seen in children and adolescents. The goal is to identify approved drugs with previously unrecognized anticancer properties that has the potential to reveal new mechanisms and biological processes involved in carcinogenesis or drug resistance. We employed a titration-based paradigm (quantitative high-throughput screening or qHTS), where all compounds were tested at multiple concentrations for their effect on cell viability. Concentration-response curves (CRCs) were derived directly from the primary screen, and both potency and efficacy values were used to identify compounds with robust bioactivity profiles. We screened the NIH Chemical Genomics Center (NCGC) Pharmaceutical Collection (NPC) and Mechanism Interrogation Plate (MIPE) small molecule collections of approved and investigational compounds against these cell lines; and measured metabolically active cells after 48 hours of compound treatment as a proxy for cell viability. […] Assay Submitter: Nathalia J. Martinez, National Center for Advancing Translational Sciences, National Institutes of Health, Rockville, MD, USA; email: natalia.martinez@nih.gov Shen, M et al. Quantitative high-throughput phenotypic screening of pediatric cancer cell lines identifies multiple opportunities for drug repurposing. Oncotarget 2017 Dec 19;9(4):4758-4772. PMID 29435139.
The cells were obtained from University of North Carolina (UNC), Pediatric Preclinical Testing Program (PPT), and Coriell Institute (CI). qHTS cell viability assay: Cells were assayed in growth media at a density of 500-1,000 cells/well. Five microliters of cells were dispensed into 1,536-well, white, solid-bottom, TC-treated plates (Greiner Bio One) using a multidrop dispenser and incubated at 37 degrees C, 5% CO2, under a humidified atmosphere for 5 hours. Twenty-three nanoliters of compounds and controls (neutral control DMSO or positive control bortezomib at final concentration of 2.3 µM) were subsequently transferred by Kalypsys pintool. For primary screens, the MIPE collection was tested at 11-point dilutions (final concentrations range from 0.78 nM to 46 µM) and the NPC collection at 8-point dilutions (final concentrations range from 0.59 nM to 46 µM). Compounds tested in follow-up screens were assayed at 11-point dilutions. Cells were incubated for 48 hours, followed by addition of 3 µL of CellTiter-Glo (Promega). After a 15 min incubation at room temperature, samples were analyzed for luminescence intensity using a ViewLux High-throughput CCD imager equipped with clear filters.
With `O=c1cc(CN2CCOCC2)occ1OCCCCCSc1ccnc2cc(C(F)(F)F)ccc12`, the Potency entry was “inactive”.

As to `Cn1cc(C=C2C(=O)Nc3cccnc32)c2ccccc21`, the Potency result is “inactive”.

Take `CC(C)=CC[C@@H](O)C1=CC(=O)c2c(O)ccc(O)c2C1=O`: the Potency was 3.32 µM (active).

Take `O=C(O)CCc1nc(-c2ccccc2)c(-c2ccccc2)o1`: the Potency result is “inactive”.

For `NS(=O)(=O)c1ccc(NC2=CC(=O)c3ccccc3C2=O)cc1`, the Potency is 18.7 µM (active).

On to `CCOC(CN1C(=O)[C@](CC(=O)Nc2ccc(C)cc2)(NC(=O)Nc2ccc(C)cc2)c2ccccc21)OCC`, for which the Potency is 16.6 µM (active).

`NC(N)=Nc1nc(CSCC/C(N)=N/S(N)(=O)=O)cs1`: the Potency entry is “inactive”.

As to `CC(=O)N(C)C1(c2ccccc2)CCN(CCC[C@]2(c3ccc(Cl)c(Cl)c3)CCCN(C(=O)c3ccccc3)C2)CC1`, the Potency is 23.5 µM (active).

For the molecule `CCC(=O)O[C@]1(C(=O)CO)CC[C@H]2[C@@H]3CCC4=CC(=O)CC[C@]4(C)[C@@H]3CC[C@@]21C`, the Potency result is “inactive”.

For `OC[C@@H](O)[C@H](O)[C@H](O)[C@@H](O)CO`, the Potency entry was “inactive”.

Regarding `CN[C@@H](C)C(=O)N[C@H]1CN(C(=O)CC(C)C)CC[C@H]2CC[C@@H](C(=O)NC(c3ccccc3)c3ccccc3)N2C1=O`, the Potency result was “inactive”.

For `O=C1c2ccccc2-[n+]2ccc3c([nH]c4ccccc43)c21`, the Potency was 5.26 µM (active).

In the case of `CN(C)c1cc(NC(=O)CNC(C)(C)C)c(O)c2c1C[C@@H]1C[C@H]3[C@H](N(C)C)C(=O)C(C(N)=O)=C(O)[C@@]3(O)C(=O)C1=C2O`, the Potency result is “inactive”.

For `CCCCCNC(=O)N1CCC(CN(Cc2ccc(Cl)cc2)Cc2ccc([N+](=O)[O-])s2)C1` (stereo not given), the Potency is 23.5 µM (active).

On to `OC[C@H]1O[C@@H](Oc2cc(O)cc(C=Cc3ccc(O)cc3)c2)[C@H](O)[C@@H](O)[C@H]1O`, for which the Potency result is “inactive”.

As to `CC[C@H]1OC(=O)[C@H](C)[C@@H](O[C@H]2C[C@@](C)(OC)[C@@H](O)[C@H](C)O2)[C@H](C)[C@@H](O[C@@H]2O[C@H](C)C[C@H](N(C)C)[C@@H]2O)[C@](C)(O)C[C@@H](C)CN(C)[C@H](C)[C@@H](O)[C@]1(C)O`, the Potency entry was “inactive”.

Turning to `C=CCc1ccc(O)c(-c2ccc(O)c(CC=C)c2)c1`, the Potency result is “inactive”.

`CC1(C)CCC2=C(O1)c1ccccc1C(=O)C2=O`: the Potency was 23.5 µM (active).

As for `C[C@H](NC(=O)c1sccc1OCc1ccc(Cl)cc1)c1ccccc1`, the Potency is 23.5 µM (active).

Turning to `CCC(CC)[C@H](NC(C)=O)[C@@H]1[C@H](O)[C@@H](C(=O)O)C[C@@H]1N=C(N)N`, the Potency entry is “inactive”.

For the molecule `NC1CCC(Nc2nc(Nc3ccc(C(=O)N4CCCCC4)cc3)c3ncn(-c4cccc(F)c4)c3n2)CC1` (stereo not given), the Potency result is “inactive”.

Regarding `CCc1ccc(OCc2ccccc2C(=O)Nc2ccc3nc(C)cc(N)c3c2)cc1`, the Potency is 8.33 µM (active).

With `O=C(CCCCCCC(=O)Nc1ccccc1)NO`, the Potency was 944 nM (active) and 1.32 µM (active).

As to `C=C1C(=O)OC2C=C(C)CCC=C(C)CCC12` (stereo not given), the Potency was 23.5 µM (active).

With `CN1C[C@H]2c3ccccc3Oc3ccc(Cl)cc3[C@@H]2C1`, the Potency result was “inactive”.

Regarding `CC1(C)O[C@H]2C[C@@H]3[C@H]4CCC5=CC(=O)C=C[C@]5(C)[C@@]4(F)[C@@H](O)C[C@]3(C)[C@]2(C(=O)CO)O1`, the Potency was 14.8 µM (active).

On to `COCCOC(=O)C1=C(C)NC2=C(C(=O)CC(c3ccccc3OC)C2)C1c1cccc(O)c1` (stereo not given), for which the Potency is 20.9 µM (active).

As for `Cc1cnc(C(=O)O)c[n+]1[O-]`, the Potency result was “inactive”.

On to `O=C(OCC#CCSc1nnc(-c2cccc3ccccc23)o1)c1cc2ccccc2s1`, for which the Potency entry is “inactive”.

In the case of `O=C(O)C(O)Cc1ccc(O)c(O)c1` (stereo not given), the Potency result was “inactive”.

For the molecule `C[C@@H](O)[C@H]1C(=O)N2C(C(=O)O)=C(S[C@@H]3CN[C@H](C(=O)N(C)C)C3)[C@H](C)[C@H]12`, the Potency result is “inactive”.

Consider `C[C@H]1[C@H](NC(=O)C(=NOC(C)(C)C(=O)O)c2csc(N)n2)C(=O)N1S(=O)(=O)O`, for which the Potency result was “inactive”.

As to `NCCS`, the Potency entry is “inactive”.

Turning to `O=C(O)c1ccccc1C(=O)Nc1ccc(-c2ccccc2)cc1`, the Potency entry was “inactive”.

Regarding `O=c1c(-c2ccc(O)cc2)coc2cc(O[C@@H]3O[C@H](CO)[C@H](O)[C@H](O)[C@H]3O)ccc12`, the Potency entry is “inactive”.

In the case of `O=C1Nc2ccc(Cl)cc2C(C#CC2CC2)(C(F)(F)F)O1` (stereo not given), the Potency was 23.5 µM (active).

Consider `CC(=O)CCCCn1c(=O)c2c(ncn2C)n(C)c1=O`, for which the Potency entry is “inactive”.

As to `CNC(=O)c1ccc2cc(C3(O)CCn4cncc43)ccc2c1` (stereo not given), the Potency entry was “inactive”.

Consider `CN(C)C1CCN(C(=O)c2ccc(NC(=O)Nc3nc(N4CCOCC4)nc(N4CCOCC4)n3)cc2)CC1`, for which the Potency was 0.372 µM (active).

As to `CO[C@H]1C=CO[C@@]2(C)Oc3c(C)c(O)c4c(O)c(c5c(c4c3C2=O)NC2(CCN(CC(C)C)CC2)N=5)=NC(=O)C(C)=CC=C[C@H](C)[C@H](O)[C@@H](C)[C@@H](O)[C@@H](C)[C@H](OC(C)=O)[C@H]1C`, the Potency entry was “inactive”.
